Results filed as inconclusive are left out. Calls of active or inactive are those of the source. Calls follow the shape of the dose curve; as a rule, active = well fitted inhibition curve with a large enough effect; inconclusive = small, poorly fitted or top-dose-only effect; inactive = flat fitted curve, though single readings scatter.
Molecular target: Calcium and integrin-binding protein 1 (Homo sapiens) (UniProt Q99828)
Test: Primary qHTS for Identification of Calcium Integrin Binding Protein 1 (CIB1) Competitor (AID 1508620);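 also: GST tagged CIB1 binding a fluorescein labelled alphaIIb integrin peptide tracer; top concentration of the series differs between compounds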
Conditions: CIB1-GST / FITC-alphaIIb peptide fluorescence polarization; series mostly up to 114 µM; activity change, negative = inhibition: at the top concentration
In short: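 CIB1-GST (1 uM final) and compound incubated 15 min at room temperature before adding FITC-alphaIIb peptide tracer (100 nM final). Competition for binding read by fluorescence polarization (ex 480, em 540) after another 15 min at room temperature.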
% is scaled to controls: 0 for no effect and ±100 for the full control effect.

Chain of Calcium and integrin-binding protein 1 (Homo sapiens) (Q99828 whole entry, looked up): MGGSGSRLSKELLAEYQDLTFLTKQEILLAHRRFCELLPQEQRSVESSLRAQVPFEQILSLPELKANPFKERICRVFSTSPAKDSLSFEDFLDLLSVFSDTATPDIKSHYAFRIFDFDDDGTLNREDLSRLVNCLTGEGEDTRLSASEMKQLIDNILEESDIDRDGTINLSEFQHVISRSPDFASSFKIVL

| Structure (SMILES) | activity change, negative = inhibition |
| --- | --- |
| CN(CCc1ccco1)c1ncnc2ccc(-c3ccc4c(c3)OCO4)cc12 | -3.33% (inactive) |
| CC(C)(C)c1cccc(NC(=O)Nc2nnc(-c3ccncc3)s2)c1 | -2.11% (inactive) |
| CCOc1cc(CCNC(=O)c2cc3sccc3n2Cc2ccccc2)cc(F)c1OCC | 4.75% (inactive) |
| CC(=O)Nc1sc2c(c1-c1ccccc1)CCN(C(=O)OC(C)(C)C)C2 | 7.21% (inactive) |
| COc1ccc([S+](=O)([O-])N2CCCN([S+](=O)([O-])c3ccc(OC)c(N)c3)CC2)cc1N | -0.27% (inactive) |
| COc1ccc(C2Nc3ccccc3C(=O)N2Cc2cccs2)cc1COc1c(C)cccc1C (stereo not given) | 4.98% (inactive) |
| Cc1ccc(OCCn2c(CCNC(=O)c3ccc(F)cc3F)nc3ccccc32)cc1 | 7.31% (inactive) |
| Fc1cccc(-c2ccc(Nc3nc(-c4ccncc4)nc4ccccc34)cc2F)c1 | 2.21% (inactive) |
| N#Cc1c(-c2cccc(Br)c2)no[n+]1[O-] | 4.21% (inactive) |
| Cc1nnc(-c2cnn(C)c2N)n1CCc1ccccc1 | -3.52% (inactive) |
| Cc1ccc(OCCn2c(CCNC(=O)c3cccc4[nH]ccc34)nc3ccccc32)cc1 | 7.24% (inactive) |
| Cc1ccc(-c2ccc(=O)n(CCNC(C)c3ccco3)n2)cc1 (stereo not given) | -11.7% (inactive) |
| c1csc(CNc2ccc(N3CCCCC3)cc2)c1 | 0.2% (inactive) |
| C#CCOc1cccc(-c2nnc3n2N=C(c2ccc(OC)c(OCC(C)=O)c2)CS3)c1 | 6.05% (inactive) |
| CC(C)(C)OC(=O)N1CCN(c2ccc(NCc3cccc(-c4ccc(C#N)cc4)n3)cc2)CC1 | -0.84% (inactive) |
| Oc1ccc(COC2CCCC2)c2cccnc12 | -1.54% (inactive) |
| CC(C)(C)NC(=O)Nc1nnc(-c2ccncc2)s1 | -3.34% (inactive) |
| O=S(=O)(c1ccc2c(c1)OCCO2)N1CCN(S(=O)(=O)c2cc(F)c(F)cc2F)CC1 | 5.19% (inactive) |
| c1cncc(-c2ccc(CNc3nc(-n4ccnc4)nc4ccccc34)cc2)c1 | 6.93% (inactive) |
| NC(=O)C1CCN(c2ncc(-c3cccc(F)c3)s2)CC1 | -1.28% (inactive) |

| Structure (SMILES) | activity change, negative = inhibition |
| --- | --- |
| Cc1cccc(-n2cnc3cc(C(=O)N4CCOCC4)ccc32)c1 | 0.762% (inactive) |
| Cc1cc(C)nc(NC(=S)N2CCN(c3ccccc3C#N)CC2)c1 | -10.5% (inactive) |
| O=S(=O)(c1ccc2c(c1)OCCO2)N1CCN(S(=O)(=O)c2ccc(Br)cc2F)CC1 | -1.54% (inactive) |
| Cc1ccc(Cn2ncc3c4sc(C)cc4n(C)c3c2=O)c(C)c1 | 6.58% (inactive) |
| O=C(O)CCCCCNC(=O)CSc1nnc(-c2ccc([S+](=O)([O-])N3CCCC3)cc2)n1-c1ccccc1 | -7.32% (inactive) |
| CC(=O)Nc1cccc(S(=O)(=O)N2CCN(S(=O)(=O)c3ccc4c(c3)OCCO4)CC2)c1 | 3.22% (inactive) |
| Cc1ccc(NS(=O)(=O)c2cc3c(cc2-c2ccsc2)NC(=O)CO3)cc1C | 0.612% (inactive) |
| O=C(Cc1nnc(-c2nc3ccccc3[nH]2)o1)Nc1cc(C(F)(F)F)ccc1Cl | -0.3% (inactive) |
| CC(C)CN1CCN(C(=O)COC(=O)c2ccc(S(C)(=O)=O)c([N+](=O)[O-])c2)CC1 | -5.27% (inactive) |
| O=S(=O)(NCCNc1nc(-c2ccco2)nc2ccccc12)c1ccccc1 | -9.7% (inactive) |
| COc1cc(O)c(C(CC(=O)N2CCC(Cc3ccccc3)CC2)c2ccc(C)cc2)c(OC)c1 (stereo not given) | 1.79% [at 228 µM] (inactive) |
| NC(=O)C1CCN(c2nc(-c3ccccc3)cs2)CC1 | 1.84% (inactive) |
| COc1ccc(C[C@@H](NS(=O)(=O)c2ccc(C(=O)O)cc2)C(=O)O)cc1 | -5.33% (inactive) |
| NC(=O)C1CCN(c2nc(-c3cccc4ccccc34)cs2)CC1 | -3.58% (inactive) |
| Cc1ccc2nsnc2c1S(=O)(=O)Nc1cccc2cccnc12 | -4.15% (inactive) |
| COc1cccc(-c2ccc(=O)n(CC(=O)NCCc3ccccc3)n2)c1 | -2.24% (inactive) |
| Cc1ccc(C(=O)Oc2ccc(-c3nc4ccccc4[nH]3)cc2)cc1Br | -3.94% (inactive) |
| COc1ccc(C2Nc3ccccc3C(=O)N2CCCN(C)C)cc1COc1c(C)cc(NC(C)=O)cc1C (stereo not given) | -0.308% (inactive) |
| O=C1NC(=O)/C(=C/c2ccco2)N1 | -2.71% (inactive) |
| O=C(Nc1sc2c(c1-c1nc3ccccc3s1)CCNC2)C(F)F | 9.59% (inactive) |
